Results from PubChem BioAssay AID1159580 (chemical genetic matrix, 2015).
The campaign covered roughly 5,500 compounds. About 2,000 (36%) were called active. Inconclusive results (about 18%) are left out. Rule as the data show it: active = normalized growth mostly below about 0.91 (no sharp cut-off); inconclusive = no clear call, values can overlap the other calls; inactive = mostly above about 0.92. Some of the results follow.

Assay: chemical genetic growth profiling, strain panel (AID 1159580);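 also: tested at 20 µM; growth read once vehicle control cultures reached saturation at 30 °C; 1 = growth at the plate median or of vehicle wells; lower values mean less growth of the strain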
Details: growth OD

Measured: normalized growth

OCC(O)Cc1ccc2c(c1)OCO2 (centres undefined)
inactive: S. cerevisiae deletion strains, locus YJR043C, strain POL32, active compounds read low 0.995 | S. cerevisiae deletion strains, locus YJR075W, strain HOC1, active compounds read low 0.984 | S. cerevisiae deletion strains, locus YKL009W, strain mrt4, active compounds read low 1 | S. cerevisiae deletion strains, locus YKL068W, active compounds read low 1 | S. cerevisiae deletion strains, locus YKL085W, strain MDH1 (second series), active compounds read low 1.03 | S. cerevisiae deletion strains, locus YKL085W, strain MDH1, active compounds read low 1.03 | S. cerevisiae deletion strains, locus YKL160W, strain elf1, active compounds read low 1 | S. cerevisiae deletion strains, locus YKL190W, strain CNB1, active compounds read low 1.02 | S. cerevisiae deletion strains, locus YKR001C, strain vps1, active compounds read low 0.999 | S. cerevisiae deletion strains, locus YKR026C, strain gcn3, active compounds read low 0.989 | S. cerevisiae deletion strains, locus YKR091W, strain srl3, active compounds read low 1 | S. cerevisiae deletion strains, locus YLL001W, strain dnm1, active compounds read low 1 | S. cerevisiae deletion strains, locus YLL026W, active compounds read low 0.997 | S. cerevisiae deletion strains, locus YLL041C, strain sdh2, active compounds read low 0.994 | S. cerevisiae deletion strains, locus YLR027C, strain aat2, active compounds read low 0.976 | S. cerevisiae deletion strains, locus YLR039C, strain RIC1, active compounds read low 1.03 | S. cerevisiae deletion strains, locus YLR058C, strain SHM2, active compounds read low 1.02 | S. cerevisiae deletion strains, locus YLR102C, strain apc9, active compounds read low 1 | S. cerevisiae deletion strains, locus YLR221C, strain rsa3, active compounds read low 0.997 | S. cerevisiae deletion strains, locus YLR258W, strain gsy2, active compounds read low 1.01 | S. cerevisiae deletion strains, locus YLR262C, strain YPT6 (second series), active compounds read low 1.01 | S. cerevisiae deletion strains, locus YLR262C, strain YPT6, active compounds read low 1.06 | S. cerevisiae deletion strains, locus YLR268W, strain sec22, active compounds read low 1 | S. cerevisiae deletion strains, locus YLR320W, strain mms22, active compounds read low 0.983 | S. cerevisiae deletion strains, locus YLR330W, strain CHS5, active compounds read low 1.01 | S. cerevisiae deletion strains, locus YLR342W, strain FKS1 (second series), active compounds read low 0.99 | S. cerevisiae deletion strains, locus YLR342W, strain FKS1, active compounds read low 0.992 | S. cerevisiae deletion strains, locus YLR357W, strain rsc2, active compounds read low 0.973 | S. cerevisiae deletion strains, locus YLR370C, strain arc18, active compounds read low 1 | S. cerevisiae deletion strains, locus YLR371W, strain rom2, active compounds read low 0.989 | S. cerevisiae deletion strains, locus YLR384C, strain iki3, active compounds read low 0.992 | S. cerevisiae deletion strains, locus YLR418C, strain cdc73, active compounds read low 1.02 | S. cerevisiae deletion strains, locus YML016C, strain PPZ1, active compounds read low 1.01 | S. cerevisiae deletion strains, locus YML032C, strain rad52, active compounds read low 0.989 | S. cerevisiae deletion strains, locus YML120C, strain ndi1, active compounds read low 0.995 | S. cerevisiae deletion strains, locus YML124C, strain tub3, active compounds read low 0.996 | S. cerevisiae deletion strains, locus YMR058W, strain fet3, active compounds read low 1.01 | S. cerevisiae deletion strains, locus YMR078C, strain ctf18, active compounds read low 0.99 | S. cerevisiae deletion strains, locus YMR125W, strain sto1, active compounds read low 0.997 | S. cerevisiae deletion strains, locus YMR129W, active compounds read low 0.994 | S. cerevisiae deletion strains, locus YMR205C, strain PFK2, active compounds read low 0.981 | S. cerevisiae deletion strains, locus YMR223W, strain ubp8, active compounds read low 0.987 | S. cerevisiae deletion strains, locus YMR231W, strain pep5, active compounds read low 0.996 | S. cerevisiae deletion strains, locus YMR263W, strain SAP30, active compounds read low 1.03 | S. cerevisiae deletion strains, locus YMR307W, strain GAS1, active compounds read low 0.956 | S. cerevisiae deletion strains, locus YNL067W, strain RPL9B, active compounds read low 1.03 | S. cerevisiae deletion strains, locus YNL071W, strain lat1, active compounds read low 1.01 | S. cerevisiae deletion strains, locus YNL128W, strain TEP1, active compounds read low 1.02 | S. cerevisiae deletion strains, locus YNL153C, strain GIM3, active compounds read low 1.03 | S. cerevisiae deletion strains, locus YNL209W, strain ssb2, active compounds read low 1.02 | S. cerevisiae deletion strains, locus YNL233W, strain BNI4, active compounds read low 1.04 | S. cerevisiae deletion strains, locus YNL248C, strain rpa49, active compounds read low 0.979 | S. cerevisiae deletion strains, locus YNL250W, strain rad50, active compounds read low 1.01 | S. cerevisiae deletion strains, locus YNL271C, strain bni1, active compounds read low 0.996 | S. cerevisiae deletion strains, locus YNL298W, strain CLA4, active compounds read low 1.01 | S. cerevisiae deletion strains, locus YNL307C, strain MCK1, active compounds read low 0.999 | S. cerevisiae deletion strains, locus YNL322C, strain KRE1 (second series), active compounds read low 1 | S. cerevisiae deletion strains, locus YNL322C, strain KRE1, active compounds read low 1.01 | S. cerevisiae deletion strains, locus YNR049C, strain mso1, active compounds read low 0.989 | S. cerevisiae deletion strains, locus YNR052C, strain pop2, active compounds read low 0.989 | S. cerevisiae deletion strains, locus YOL006C, strain TOP1, active compounds read low 1.07 | S. cerevisiae deletion strains, locus YOL012C, strain htz1 0.853 | S. cerevisiae deletion strains, locus YOL147C, strain pex11, active compounds read low 1 | S. cerevisiae deletion strains, locus YOR001W, strain rrp6, active compounds read low 0.985 | S. cerevisiae deletion strains, locus YOR061W, strain CKA2, active compounds read low 1.02 | S. cerevisiae deletion strains, locus YOR069W, strain VPS5, active compounds read low 1 | S. cerevisiae deletion strains, locus YOR070C, strain gyp1, active compounds read low 1 | S. cerevisiae deletion strains, locus YOR080W, strain dia2, active compounds read low 0.988 | S. cerevisiae deletion strains, locus YOR083W, strain WHI5, active compounds read low 1 | S. cerevisiae deletion strains, locus YOR106W, strain vam3, active compounds read low 1.03 | S. cerevisiae deletion strains, locus YOR136W, strain idh2, active compounds read low 0.993 | S. cerevisiae deletion strains, locus YOR144C, strain elg1, active compounds read low 0.997 | S. cerevisiae deletion strains, locus YOR184W, strain ser1, active compounds read low 0.99 | S. cerevisiae deletion strains, locus YOR265W, strain rbl2, active compounds read low 1 | S. cerevisiae deletion strains, locus YOR270C, strain vph1, active compounds read low 1.03 | S. cerevisiae deletion strains, locus YOR290C, strain snf2, active compounds read low 1.01 | S. cerevisiae deletion strains, locus YOR316C, strain cot1, active compounds read low 0.997 | S. cerevisiae deletion strains, locus YPL051W, strain arl3, active compounds read low 1 | S. cerevisiae deletion strains, locus YPL055C, strain LGE1, active compounds read low 1.06 | S. cerevisiae deletion strains, locus YPL078C, strain atp4, active compounds read low 1.02 | S. cerevisiae deletion strains, locus YPL106C, strain sse1, active compounds read low 0.979 | S. cerevisiae deletion strains, locus YPL240C, strain hsp82, active compounds read low 1 | S. cerevisiae deletion strains, locus YPL241C, strain CIN2, active compounds read low 1.01 | S. cerevisiae deletion strains, locus YPR119W, strain clb2, active compounds read low 0.995 | S. cerevisiae deletion strains, locus YPR141C, strain kar3, active compounds read low 0.997 | S. cerevisiae deletion strains, locus YPR163C, strain tif3, active compounds read low 0.992 | S. cerevisiae deletion strains, locus YPR167C, strain met16, active compounds read low 0.996 | S. cerevisiae deletion strains, strain wtn01, active compounds read low 0.997 | S. cerevisiae strains, strain wild type, active compounds read low 1.01
